Laboratory results taken from PubChem BioAssay AID504832 (National Center for Advancing Translational Sciences (NCATS), 2011).
The campaign covered roughly 310,000 compounds. About 18,000 (5.8%) were called active. Where a call stands in place of a potency, no number is given. Inconclusive results (about 22%) are left out. The call rests on the fitted dose curve; in most records, active means well fitted inhibition curve with a large enough effect; inconclusive means small, poorly fitted or top-dose-only effect, or another doubt; inactive means no such curve, though single readings can be large or run the other way. The sample as a whole holds a higher share of actives than the screen did.

test: Primary qHTS for delayed death inhibitors of the malarial parasite plastid, 48 hour incubation; details: P. falciparum luciferase growth in erythrocytes; series mostly up to 28.7 µM
How it was run: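 A one-generation exposure of luciferase-tagged malaria parasites in RPMI 1640/Albumax erythrocyte culture, 37 C and 5% CO2. Inhibition is inferred from decreased luminescence after adding detection reagent.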
Potency means the concentration at half of the fitted maximal effect.

Row | Structure (SMILES) | Potency | activity change, negative = inhibition
1 | COc1ccc(Nc2nc(NCc3ccco3)nc(N/N=C/c3ccccc3Cl)n2)cc1 | 10.4 µM (active) | 
2 | COc1cccc(/C=C/C(=O)OCC(=O)N2CCCc3ccccc32)c1 | inactive | 
3 | CC1CC(C)CN(CCCNC(=O)Cn2ncc3c([nH]c4ccccc43)c2=O)C1 (centres undefined) | inactive | 
4 | COc1ccc(CNC(=O)c2cc(=O)c3c(C)cc(C)cc3o2)cc1 | inactive | 
5 | Cc1ccc(NC(=O)Cn2c(C)csc2=O)cc1 | inactive | 
6 | COC(=O)c1ccccc1NC(=O)CSc1nc2c(c(=O)[nH]1)CCC2 | inactive | 
7 | CCNS(=O)(=O)c1ccc(CCC(=O)N2CCN(c3cc(Cl)ccc3C)CC2)cc1 | inactive | 
8 | CC(=O)C1=C(C)NC2=C(C(=O)CC(C)(C)C2)C1C (centres undefined) | inactive | 
9 | CCc1ccc(Oc2coc3cc(O)ccc3c2=O)cc1 | inactive | 
10 | N/C(=N/O)c1cccn1Cc1ccccc1[N+](=O)[O-] | inactive | 
11 | CNS(=O)(=O)c1ccc(C(=O)NCC(=O)NCCc2ccc3c(c2)OCCO3)cc1 | inactive | 
12 | O=C(Nc1ccccn1)C1CCN(S(=O)(=O)c2ccc3c(c2)OCCO3)CC1 | inactive | 
13 | C=CCOc1c(CNn2cn[nH]c2=S)cccc1OC | inactive | 
14 | Cc1ccc(S(=O)(=O)NC2CCCCCC2)cc1C(N)=O | inactive | 
15 | CC1CC2=C(CC1/C=N/NC(N)=S)C(C)(C)CCC2 (centres undefined) | 13.1 µM (active) | 
16 | CCN(c1ccccc1)S(=O)(=O)c1cccc(C(=O)NCc2ccccc2CN2CCOCC2)c1 | 13.1 µM (active) | 
17 | Cc1ccc(C(=O)N2CC(=O)Nc3ccc(F)cc3C2c2ccc(F)cc2)cc1 (centres undefined) | inactive | 
18 | O=C(c1c(F)cccc1F)N1CCN(c2ncc(Br)cn2)CC1 | inactive | 
19 | N/C(=N\OC(=O)N1c2ccccc2Sc2ccccc21)c1ccc(Br)cc1 | 8.28 µM (active) | 
20 | COc1ccc(NC2CCCN(C(=O)c3ccncc3)C2)cc1 (centres undefined) | inactive | 
21 | COc1cc(NC(=O)c2ccc(-c3csc(C)n3)cc2)c(OC)cc1Cl | inactive | 
22 | COc1ccc(OC(C)C(=O)NCCc2nc3ccccc3[nH]2)cc1 (centres undefined) | inactive | 
23 | CCc1nnc(NC(=O)C2CCN(C(=O)c3ccccc3C)CC2)s1 | inactive | 
24 | CCOc1ccccc1NS(=O)(=O)c1cc2c3c(c1)C(C)C(=O)N3CCC2 (centres undefined) | inactive | 
25 | CC(C)n1c(=O)[nH]c2cc(C(=O)Nc3ccccc3)ccc21 | inactive | 
26 | Cc1ccc(N(CC(=O)NCC2CCCO2)C(=O)CNS(=O)(=O)c2ccc(Cl)cc2)cc1 (centres undefined) | inactive | 

Row | Structure (SMILES) | Potency | activity change, negative = inhibition
27 | N#CCSc1nn(-c2ccc(F)cc2)c(=S)s1 | 5.86 µM (active) | 
28 | COc1cc(SC#N)ccc1N=Cc1c(C)[nH]n(-c2ccc(C)cc2)c1=O | 13.1 µM (active) | 
29 | Cc1ccc(O)c(NC(=S)NC(=O)COc2ccc(Br)cc2)c1 | inactive | 
30 | CCN1CCN(C(=O)C2CCN(S(=O)(=O)c3cc(Cl)ccc3Cl)CC2)CC1 | inactive | 
31 | Cc1cccc(-n2c(C)cc(/C=N\NC(=O)c3cccs3)c2C)c1 | 5.22 µM (active) | 
32 | Cc1nn(-c2ccccc2)c(C)c1/C=N/NC(=O)CSc1nc2ccccc2c(=O)n1-c1ccccc1 | inactive | 
33 | COc1ccc(C2C(C(=O)Nc3ccccc3OC)=C(C)Nc3nnnn32)c(OC)c1 (centres undefined) | inactive | 
34 | Cc1[nH]nc(-c2ccc(OCc3cnn(-c4ccccc4)c3)cc2O)c1Oc1ccc(Cl)cc1 | 5.22 µM (active) | 
35 | N#CCc1ccc(NC(=O)c2ccccc2C(=O)Nc2ccc(CC#N)cc2)cc1 | inactive | 
36 | Cc1ccc(CC2C(=O)N(c3ccc(F)cc3)C(=O)C2C)cc1 (centres undefined) | inactive | 
37 | COc1ccc(N(CC(=O)N2CCOCC2)S(=O)(=O)c2ccccc2)cc1Cl | inactive | 
38 | C[C@@H]1NC(=O)[C@@]2(C)[C@@H](c3ccccc3)[C@H]3COc4ccccc4[C@@H]3N2C1=O | inactive | 
39 | O=C(Nc1ccc(NC(=O)c2cccs2)cn1)c1ccco1 | inactive | 
40 | COc1ccccc1NC(=O)c1cc(Cl)nnc1Cl | inactive | 
41 | C/C(=N\NC(N)=S)c1ccncc1 | 3.29 µM (active) | 
42 | O=S(=O)(NC1CC1)c1ccc(F)c(F)c1 | inactive | 
43 | CSc1ncccc1C(=O)NCc1ccccc1Cl | inactive | 
44 | Cc1onc(-c2ccccc2)c1C(=O)N=C(N)c1ccc(Cl)cc1 | inactive | 
45 | Cc1ccc2c(c1)N(C(=O)CCC(=O)NCc1cccnc1)CCO2 | inactive | 
46 | O=C(NCc1ccco1)/C(=C/c1cccc([N+](=O)[O-])c1)NC(=O)c1ccco1 | inactive | 
47 | CN(Cc1cccc2ncccc12)C(=O)CC1C(=O)NCCN1Cc1ccc(F)cc1 (centres undefined) | inactive | 
48 | Cc1nonc1NC(=O)c1ccccc1Br | inactive | 
49 | O=C(NCCCN1CCOCC1)C1CCCN(S(=O)(=O)N2CCCCC2)C1 (centres undefined) | inactive | 
50 | COc1ccc(NC(=O)CSc2nc(SC)ns2)c(OC)c1 | inactive | 
51 | Cc1ccc(C(=O)c2ccc(N3CCN(C)CC3)c([N+](=O)[O-])c2)cc1 | inactive | 
52 | O=C(CSc1nnc(Nc2ccccc2F)s1)NC1CCCC1 | inactive | 

Row | Structure (SMILES) | Potency | activity change, negative = inhibition
53 | c1ccc(Cc2ccc(OCCn3ccnc3)cc2)cc1 | 9.28 µM (active) | 
54 | O=C(Cc1ccccc1F)NC1CCSc2ccccc21 (centres undefined) | inactive | 
55 | Cc1cccc(NC(=O)c2sc3nc(N4CCOCC4)c4c(c3c2N)CCCC4)c1 | inactive | 
56 | O=C(c1ccccc1F)N(Cc1ccccc1)Cc1ccccc1 | inactive | 
57 | COc1ccc(-c2nc(CS(=O)(=O)CC(=O)NCc3cccc(Br)c3)c(C)o2)cc1 | inactive | 
58 | CN1CCN(/N=C/c2c[nH]c3ccccc23)CC1 | inactive | 
59 | CCc1nc(N2CCN(c3nc(C)cc(C)n3)CC2)c2oc3ccccc3c2n1 | inactive | 
60 | Cc1cccc(NC(=O)NC2(C)CCS(=O)(=O)C2)c1 (centres undefined) | inactive | 
61 | COc1ccccc1NC1=NC(c2ccc(Cl)cc2)N=C(N)N1 (centres undefined) | 10.4 µM (active) | 
62 | CCCCN(C(=O)C1CCC1)c1c(N)n(Cc2ccccc2)c(=O)[nH]c1=O | inactive | 
63 | O=C1N=C(N2CCc3ccccc3C2)S/C1=C\c1ccc(O)cc1 | 7.38 µM (active) | 
64 | Cc1nc2cc(-c3ccc(F)cc3)nn2c(N2CCOCC2)c1C | inactive | 
65 | CC[C@H]1CN2CCc3cc(OC)c(OC)cc3[C@@H]2C[C@@H]1C[C@H]1NCCc2cc(OC)c(OC)cc21 | 0.0828 µM (active) | 
66 | O=C(CCCO)N/N=C/c1cc(Br)ccc1O | inactive | 
67 | O=C(CCNS(=O)(=O)c1ccccc1C(F)(F)F)Nc1ccncc1 | inactive | 
68 | O=C(Nc1c2c(nn1-c1ccccc1)CS(=O)(=O)C2)C1CCCC1 | inactive | 
69 | COc1cc(S(=O)(=O)Nc2ncn[nH]2)ccc1Cl | inactive | 
70 | COc1ccccc1CNC(=O)C1CCN(C(=O)[C@@H]2Cc3ccccc3CN2)CC1 | inactive | 
71 | Cc1ccc(N(C(=O)c2snc(C(N)=O)c2N)C(C(=O)NCC2CCCO2)c2c[nH]c3ccccc23)cc1 (centres undefined) | 7.38 µM (active) | 
72 | Cc1ccc(C)c(NC(=O)c2ccc3nccnc3c2)c1 | inactive | 
73 | C[C@@H]1CC[C@@]2(OC1)O[C@H]1C[C@H]3[C@@H]4CC=C5C[C@@H](O)[C@H](O)C[C@]5(C)C4CC[C@]3(C)[C@H]1[C@@H]2C (some centres undefined) | inactive | 
74 | COc1ccccc1C(=O)Nc1ccnn1C1CCN(C(=O)C(C)(C)C)CC1 | inactive | 
75 | O=C(Nc1ccon1)c1sc2ccccc2c1Cl | inactive | 
76 | CCc1cccc(NC(=S)N(CCN(C)C)C2CCN(C(C)C)CC2)c1 |  | -29.2% [at 0.00184 µM] (inactive)
77 | COc1ccc(S(=O)(=O)N2CCOCC2)cc1NC(=O)CSc1cc(C)ccc1C | inactive | 
78 | Cc1cc(F)ccc1S(=O)(=O)Nc1ccc(C(=O)N(C)Cc2ccco2)cc1 | inactive | 

Row | Structure (SMILES) | Potency | activity change, negative = inhibition
79 | O=C(NC1CCCCCC1)C1CCN(C(=O)c2ccc(Cl)cc2)CC1 | inactive | 
80 | COc1ccccc1NC(=O)CCN1CCN(c2ccc(Cl)cc2)CC1 | inactive | 
81 | Fc1ccc2[nH]c3c(N4CCSCC4)ncnc3c2c1 | 4.65 µM (active) | 
82 | O=C(O)c1cc(S(=O)(=O)N(Cc2ccccc2)c2ccccc2)ccc1Cl | inactive | 
83 | COc1ccc(C2=NS(=O)(=O)N(C)C(C(=O)N(C)Cc3ccccc3)=C2)cc1 | inactive | 
84 | O=C(OCC(=O)N1CCCC1)c1ccc(Cl)nc1 | inactive | 
85 | O=C(COC(=O)Cc1ccccc1F)NCCc1ccccc1 | inactive | 
86 | O=S(=O)(NCc1ccc(Cl)cc1Cl)c1cccs1 | inactive | 
87 | COc1ccccc1OCC(=O)OCc1cc(-c2ccco2)on1 | inactive | 
88 | O=C(NNS(=O)(=O)c1ccc(F)cc1)C1CCCCC1 | inactive | 
89 | CCOc1ccc(CN(C)C(=O)c2ccc(=O)[nH]c2)cc1 | inactive | 
90 | Cc1cc(-c2ccc(S(=O)(=O)N3CCN(c4cccc(C(F)(F)F)c4)CC3)s2)on1 | inactive | 
91 | CC1CCCCN1C(=S)NCc1ccccc1 (centres undefined) | inactive | 
92 | Cc1cc(=O)oc2c3c(cc(OCC(=O)N[C@H](C(=O)O)c4ccccc4)c12)OC(C)(C)CC3 | inactive | 
93 | CNc1nc(-c2ccccc2)cc(-c2ccccc2)n1 | inactive | 
94 | CC(C)N(Cc1nnc(-c2ccccc2Br)o1)C(=O)c1cc(Cl)nc2ccccc12 | 9.28 µM (active) | 
95 | CCCNC(=O)c1onc(CSc2ccc(F)cc2)c1C(=O)NC(C)C | 9.28 µM (active) | 
96 | Cc1cc(C)cc(NC(=O)NCc2ccccn2)c1 | inactive | 
97 | COc1ccc(CN2CCC(n3nccc3NC(=O)CCCc3ccccc3)CC2)cc1C | inactive | 
98 | O=C(NC1CCCC1)C(c1ccc(Cl)cc1)N(C(=O)c1csnn1)C1CC1 (centres undefined) | inactive | 
99 | Cc1cccc(C(=O)Nc2ccc(C(=O)N/N=C/c3cccc(C)n3)cc2)c1 | inactive | 
100 | COc1ccc(OCCNC(=O)c2cc(C3CC3)nc3c2cnn3C(C)C)cc1 | 13.1 µM (active) | 
101 | CCOc1ccc(S(=O)(=O)N2CCCCC2)cc1NC(=O)CN1CCCC1c1cccs1 (centres undefined) | 4.65 µM (active) | 
102 | Cc1ccc(C)c(C(C)NC(=O)C2CCCO2)c1 (centres undefined) | inactive | 
103 | O=C1CC(c2ccccc2)C(=O)N1c1cccc(O)c1 (centres undefined) | inactive | 
104 | O=C(c1cc(COc2ccc(F)c(F)c2)on1)N1CCOCC1 | inactive | 
